Measured values: PubChem BioAssay (Tox21)
Records with an inconclusive call do not appear. A call without a number means that no potency is given here. A number with no mark means an inactive call. Active and inactive are the calls of the source. Unless noted, calls come from the whole dose curve; as a rule, active = well fitted curve in the direction sought with a large enough effect in the repeat runs; inconclusive = weak or mixed curves; inactive = no such curve, though single readings can be large; an effect the other way counts as inactive or inconclusive.

How the values were obtained:
[1] = molecular target: Peroxisome proliferator-activated receptor gamma (Homo sapiens) (UniProt P37231); assay: qHTS assay to identify small molecule antagonists of the peroxisome proliferator-activated receptor gamma (PPARg) signaling pathway (AID 743191; calls by dose curve; note: nearly all actives have a fitted effect of over 30% in size)
Outline: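 GeneBLAzer PPARg UAS-bla HEK293H cells carrying a UAS-driven beta-lactamase reporter were plated at 3000 cells/well, preincubated 5 h at 37C, then given compound for 17 h at 37C; LiveBLAzer B/G FRET substrate was read after 1 h at room temperature.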

[2] = qHTS assay to identify small molecule antagonists of the peroxisome proliferator-activated receptor gamma (PPARg) signaling pathway - cell viability counter screen (AID 743194); conditions: Potency: co-treated with 50 nM rosiglitazone; note: nearly all actives have a fitted effect of over 55% in size; note: potency is the fitted concentration of half-maximal effect
Outline: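 PPARg-UAS-bla HEK293H cells were plated, rested 5 h at 37 C, then treated with compounds plus rosiglitazone (50 nM final) for 17 h at 37 C; viability was then read by CellTiter-Glo luminescence after 30 min at room temperature.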

[3] = qHTS assay for small molecule agonists of the antioxidant response element (ARE) signaling pathway (AID 743202; active = well fitted activation curve with a large enough effect in the signal ratio in the repeat runs, not every such curve was filed as active; the % refers to the signal ratio)
Outline: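 Following a 16 h, 37 C exposure of reporter HepG2 cells (ARE-driven beta-lactamase, 2,000 cells/well) to compounds, FRET substrate was applied for 2 h at room temperature and fluorescence intensity recorded.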

[4] = qHTS assay for small molecule agonists of the antioxidant response element (ARE) signaling pathway - cell viability counter screen (AID 743203; calls by dose curve; note: nearly all actives have a fitted effect of over 55% in size)
Outline: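 Luminescence read-out (CellTiter-Glo, 30 min at room temperature) measured cell viability in the same wells as the ARE beta-lactamase reporter. HepG2 ARE-bla cells were treated with compounds for 16 hrs at 37C/5% CO2.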

[5] = qHTS assay for small molecule activators of the heat shock response signaling pathway (AID 743210; active = well fitted activation curve with a large enough effect in the signal ratio in the repeat runs, with a control signal flat, not every such curve was filed as active; the % refers to the signal ratio)
Outline: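 Heat shock element–beta-lactamase HeLa reporter cells; qHTS with compounds for 5 h at 37 C; detection by FRET substrate fluorescence after 2.5 h at RT.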

[6] = qHTS assay for small molecule activators of the heat shock response signaling pathway - cell viability counter screen (AID 743209); note: nearly all actives have a fitted effect of over 50% in size
Outline: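 HSE-bla HeLa; 1500 cells/well; overnight 37 C, 5% CO2; compound 5 h 37 C; LiveBLAzer B/G substrate 2.5 h RT; CellTiter-Glo 30 min RT; luminescence.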

[7] = qHTS assay to identify small molecule antagonists of the thyroid receptor (TR) signaling pathway (AID 743065); note: nearly all actives have a fitted effect of over 55% in size; note: potency is the fitted concentration of half-maximal effect
Outline: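 GH3.TRE-Luc rat pituitary cells carrying two TR response elements driving luciferase were plated for 4 h, given compound plus 1 nM T3 (final), and incubated 23.5 h at 37 C. ONE-Glo luminescence measured reporter inhibition; CellTiter-Fluor fluorescence tracked cytotoxicity.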

[8] = molecular target: Estrogen receptor (Homo sapiens) (UniProt P03372); assay: qHTS assay to identify small molecule antagonists of the estrogen receptor alpha (ER-alpha) signaling pathway (AID 743069; active = well fitted curve in the direction sought with a large enough effect in the signal ratio in the repeat runs, not every such curve was filed as active; the % refers to the signal ratio)
Outline: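 A 17beta-estradiol challenge was applied right after compound transfer to ER-alpha-UAS-bla HEK293 cells previously kept in charcoal-stripped serum. Plates stood 18 hr at 37C and 5% CO2; fluorescence was read following 2 hr FRET substrate loading at room temperature.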

[9] = qHTS assay to identify small molecule antagonists of the estrogen receptor alpha (ER-alpha) signaling pathway - cell viability counter screen (AID 743074; calls by dose curve;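 note: HEK293 cells carrying ER-alpha-UAS-bla reporter stimulated with 17beta-estradiol; nearly all actives have a fitted effect of over 45% in size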)
[10] = qHTS assay to identify small molecule antagonists of the estrogen receptor alpha (ER-alpha) signaling pathway using the BG1 cell line (AID 743080; calls by dose curve;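 note: BG1 cells stimulated with 17beta-estradiol alongside compound; nearly all actives have a fitted effect of over 25% in size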; note: potency is the fitted concentration of half-maximal effect)
Outline: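 BG1-Luc-4E2 cells (endogenous full-length ER-alpha, stable 4×ERE-luciferase) were starved 5 days in phenol-red-free medium with 10% charcoal-stripped FBS, plated 24 h, then given compound plus 17beta-estradiol for 21.5 h at 37 C; ONE-Glo luminescence read after 30 min.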

[11] = qHTS assay to identify small molecule antagonists of the estrogen receptor alpha (ER-alpha) signaling pathway using the BG1 cell line - cell viability counter screen (AID 743081);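 note: compound given together with 17beta-estradiol as the ER stimulus; nearly all actives have a fitted effect of over 45% in size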
Aromatase (Homo sapiens) = Aromatase (Homo sapiens) (UniProt P11511); assay: qHTS assay to identify aromatase inhibitors (AID 743083); note: nearly all actives have a fitted effect of over 55% in size
[12] = qHTS assay to identify aromatase inhibitors - cell viability counter screen (AID 743084)
[13] = qHTS assay to identify small molecule that activate the aryl hydrocarbon receptor (AhR) signaling pathway - cell viability counter screen (AID 743086);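 note: HepG2 liver cells carrying the AhR DRE luciferase reporter; nearly all actives have a fitted effect of over 45% in size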
Outline: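 HepG2-AhR-luc (HG2L7.5c1) cells, 4000/well, were preincubated 5 h at 37C, exposed to compound in qHTS format for 24 hr at 37C, then given CellTiter-Fluor for 30 min; viability was read as fluorescence in the reporter wells.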

[14] = molecular target: Peroxisome proliferator-activated receptor gamma (Homo sapiens) (UniProt P37231); assay: qHTS assay to identify small molecule agonists of the peroxisome proliferator-activated receptor gamma (PPARg) signaling pathway (AID 743094; active = well fitted activation curve with a large enough effect in the signal ratio in the repeat runs, not every such curve was filed as active; the % refers to the signal ratio)
Outline: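 HEK293H PPARg-bla cells, 5 h settle at 37C/5% CO2; compound (DMSO) 17 h, 37C; B/G FRET substrate 1 h RT; fluorescence intensity read-out. qHTS format.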

[15] = tested on: thyroid hormone receptor (rat, GH3 cells); assay: qHTS assay to identify small molecule agonists of the thyroid receptor (TR) signaling pathway (AID 743066; calls by dose curve)
[16] = molecular target: Aryl hydrocarbon receptor (Homo sapiens) (UniProt P35869); assay: qHTS assay to identify small molecule that activate the aryl hydrocarbon receptor (AhR) signaling pathway (AID 743085); note: nearly all actives have a fitted effect of over 15% in size; note: potency is the fitted concentration of half-maximal effect;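 for activation: HG2L7.5c1 human HepG2 liver cells with stably integrated DRE-driven firefly reporter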
Outline: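 Compounds were tested in HepG2 hepatocellular carcinoma cells harbouring a stably integrated luciferase gene under control of 20 DREs. Increased reporter signal after 24 h treatment at 37C was taken as AhR activation.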

[17] = molecular target: Estrogen receptor (Homo sapiens) (UniProt P03372); assay: qHTS assay to identify small molecule agonists of the estrogen receptor alpha (ER-alpha) signaling pathway (AID 743075; calls by dose curve;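 note: HEK293 GripTite cells with ER-alpha and UAS-driven beta-lactamase reporter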)
[18] = molecular target: Estrogen receptor (Homo sapiens) (UniProt P03372); assay: qHTS assay to identify small molecule agonists of the estrogen receptor alpha (ER-alpha) signaling pathway using the BG1 cell line (AID 743079); conditions: BG1Luc4E2 cells, ERE-luciferase agonist, 22 h; at 70.3 µM (top of the series); note: nearly all actives have a fitted effect of over 20% in size

Sequence of Aromatase (Homo sapiens) (P11511 whole entry, looked up): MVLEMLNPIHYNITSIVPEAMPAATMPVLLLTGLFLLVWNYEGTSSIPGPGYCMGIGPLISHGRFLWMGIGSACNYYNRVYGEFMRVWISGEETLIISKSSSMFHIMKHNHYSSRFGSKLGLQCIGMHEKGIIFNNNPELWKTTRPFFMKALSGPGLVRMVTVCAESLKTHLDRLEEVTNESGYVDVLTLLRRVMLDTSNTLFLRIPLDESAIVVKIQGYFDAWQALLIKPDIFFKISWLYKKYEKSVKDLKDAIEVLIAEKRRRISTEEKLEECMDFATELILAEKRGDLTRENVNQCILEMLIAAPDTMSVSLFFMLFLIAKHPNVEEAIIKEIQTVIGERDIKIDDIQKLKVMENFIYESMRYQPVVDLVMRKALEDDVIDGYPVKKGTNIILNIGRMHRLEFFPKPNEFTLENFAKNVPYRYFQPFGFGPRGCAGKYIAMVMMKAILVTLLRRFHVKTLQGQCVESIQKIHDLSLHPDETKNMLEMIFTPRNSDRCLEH
Sequence of Aryl hydrocarbon receptor (Homo sapiens) (P35869 whole entry, looked up): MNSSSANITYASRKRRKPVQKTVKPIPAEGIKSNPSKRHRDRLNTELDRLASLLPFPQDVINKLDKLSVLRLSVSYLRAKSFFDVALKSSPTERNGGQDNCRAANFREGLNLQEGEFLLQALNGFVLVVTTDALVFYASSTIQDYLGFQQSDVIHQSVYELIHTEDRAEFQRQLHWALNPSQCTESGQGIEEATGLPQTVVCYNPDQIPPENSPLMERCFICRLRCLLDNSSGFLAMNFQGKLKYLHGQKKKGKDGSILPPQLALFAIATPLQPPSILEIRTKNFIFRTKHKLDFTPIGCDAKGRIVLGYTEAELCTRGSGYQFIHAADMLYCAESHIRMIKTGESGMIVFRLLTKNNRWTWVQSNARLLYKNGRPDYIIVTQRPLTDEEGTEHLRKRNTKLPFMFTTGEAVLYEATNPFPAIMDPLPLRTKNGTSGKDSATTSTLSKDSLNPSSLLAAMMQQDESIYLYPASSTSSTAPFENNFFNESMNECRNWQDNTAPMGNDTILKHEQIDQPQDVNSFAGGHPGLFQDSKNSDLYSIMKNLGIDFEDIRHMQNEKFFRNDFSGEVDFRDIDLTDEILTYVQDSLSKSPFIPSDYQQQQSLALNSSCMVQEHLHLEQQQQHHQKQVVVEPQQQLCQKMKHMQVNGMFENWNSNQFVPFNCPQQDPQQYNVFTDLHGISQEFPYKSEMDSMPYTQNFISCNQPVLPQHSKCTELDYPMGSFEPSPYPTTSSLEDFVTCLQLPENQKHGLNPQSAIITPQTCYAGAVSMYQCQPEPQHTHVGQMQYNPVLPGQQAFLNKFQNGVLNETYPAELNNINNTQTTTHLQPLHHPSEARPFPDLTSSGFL
Sequence of Estrogen receptor (Homo sapiens) (P03372 whole entry, looked up): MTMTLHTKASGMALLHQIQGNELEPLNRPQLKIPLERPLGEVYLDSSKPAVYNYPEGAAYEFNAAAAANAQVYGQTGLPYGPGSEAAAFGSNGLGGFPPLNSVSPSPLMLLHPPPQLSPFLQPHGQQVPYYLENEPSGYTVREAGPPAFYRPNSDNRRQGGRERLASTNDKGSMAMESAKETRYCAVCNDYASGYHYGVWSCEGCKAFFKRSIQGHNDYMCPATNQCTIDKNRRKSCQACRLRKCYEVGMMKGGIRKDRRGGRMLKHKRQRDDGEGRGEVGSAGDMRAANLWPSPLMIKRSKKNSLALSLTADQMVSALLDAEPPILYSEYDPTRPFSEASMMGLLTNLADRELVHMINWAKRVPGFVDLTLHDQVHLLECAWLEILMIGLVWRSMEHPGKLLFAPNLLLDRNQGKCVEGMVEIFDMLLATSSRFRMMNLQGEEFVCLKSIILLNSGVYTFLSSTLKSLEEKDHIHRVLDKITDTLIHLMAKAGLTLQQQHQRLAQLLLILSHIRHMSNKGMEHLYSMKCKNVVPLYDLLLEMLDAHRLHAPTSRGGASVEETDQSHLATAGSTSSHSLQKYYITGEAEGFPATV
Sequence of Peroxisome proliferator-activated receptor gamma (Homo sapiens) (P37231 whole entry, looked up): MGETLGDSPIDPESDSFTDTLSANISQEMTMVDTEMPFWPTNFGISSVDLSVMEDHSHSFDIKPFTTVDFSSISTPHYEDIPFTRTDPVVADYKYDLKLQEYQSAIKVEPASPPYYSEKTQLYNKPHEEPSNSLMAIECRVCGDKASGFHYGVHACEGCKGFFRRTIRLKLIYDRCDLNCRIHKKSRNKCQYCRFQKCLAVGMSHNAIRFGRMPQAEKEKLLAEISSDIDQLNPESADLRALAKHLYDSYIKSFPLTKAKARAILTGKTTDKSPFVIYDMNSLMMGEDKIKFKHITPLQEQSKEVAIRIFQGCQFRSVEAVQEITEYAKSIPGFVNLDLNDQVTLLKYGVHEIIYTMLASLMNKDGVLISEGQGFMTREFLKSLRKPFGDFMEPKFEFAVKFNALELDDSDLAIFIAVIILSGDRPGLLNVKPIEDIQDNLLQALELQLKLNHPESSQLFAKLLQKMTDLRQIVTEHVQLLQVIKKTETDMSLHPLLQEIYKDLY

SMILES	Potency [1]	Potency [2]	Potency [3]	Potency [4]	outcome [5]	Potency [6]	Potency [7]	Potency [8]	outcome [9]	Potency [10]	Potency [11]	Potency (Aromatase (Homo sapiens))	Potency [12]	outcome [13]	outcome [14]	Potency [15]	Potency [16]	Potency [17]	activation [18]
Fc1cc(Br)ccc1CBr	inactive	inactive	inactive	inactive	inactive	–	–	–	–	–	–	–	–	–	–	–	–	–	–
CC1COC2(c3ccccc3Cl)c3cc(Cl)ccc3NC(=O)CN12 (configuration not stated)	inactive	inactive	–	inactive	inactive	inactive	–	–	–	–	–	–	–	–	–	–	–	–	–
COc1cc(C[C@@H](C)N)c(OC)cc1C	inactive	inactive	–	inactive	inactive	inactive	65.4 µM (active)	inactive	inactive	inactive	inactive	inactive	inactive	inactive	inactive	–	–	–	–
CC1=C(C(=O)O)N2C(=O)[C@@H](N)[C@H]2SC1	inactive	inactive	inactive	inactive	–	inactive	–	–	–	–	–	–	–	–	–	–	–	–	–
COC(=O)C(C)Oc1ccc(Oc2ccc(Cl)cc2Cl)cc1 (configuration not stated)	inactive	inactive	inactive	inactive	inactive	–	inactive	–	inactive	–	inactive	inactive	inactive	inactive	–	inactive	inactive	–	–
CCCCOC(=O)c1ccccc1N	–	–	–	inactive	inactive	inactive	–	–	inactive	–	inactive	inactive	inactive	inactive	inactive	–	inactive	–	–
CC(C(O)c1ccccc1)N(C)C/C=C/c1ccccc1 (configuration not stated)	inactive	inactive	–	inactive	inactive	inactive	–	–	–	–	–	–	–	–	–	–	–	–	–
CCCCC(=O)Cl	–	–	–	inactive	inactive	inactive	inactive	–	inactive	–	inactive	–	–	inactive	–	inactive	–	–	–
OC(c1ccccc1)(c1ccccc1)C1CCNCC1	inactive	inactive	–	inactive	inactive	inactive	–	–	inactive	–	inactive	inactive	inactive	inactive	inactive	inactive	inactive	–	–
C[C@]12CC[C@H]3[C@@H](CCC4=CC(=O)CC[C@@]43C)[C@@H]1CC[C@@H]2C(=O)O	–	inactive	–	inactive	inactive	inactive	–	–	–	–	–	–	–	–	–	–	–	–	–
CC(C)(C)NCC(O)c1cc(Cl)c(N)c(Cl)c1 (configuration not stated)	inactive	–	inactive	inactive	inactive	inactive	inactive	–	inactive	–	–	inactive	–	inactive	inactive	inactive	inactive	–	–
Cc1ncc2n1-c1ccc(Cl)cc1C(c1ccccc1F)=NC2	inactive	inactive	–	inactive	–	inactive	–	–	–	11.9 µM (active)	inactive	inactive	inactive	inactive	–	inactive	–	inactive	–
CC(C)CC(N(C)C)C1(c2ccc(Cl)cc2)CCC1 (configuration not stated)	–	–	inactive	inactive	–	inactive	–	–	inactive	–	inactive	inactive	inactive	inactive	–	inactive	inactive	–	–
C[C@]1(O)CC[C@H]2[C@@H]3CCC4=CC(=O)CC[C@]4(C)[C@@]3(F)[C@@H](O)C[C@@]21C	inactive	–	–	inactive	inactive	inactive	–	–	inactive	–	inactive	inactive	inactive	inactive	inactive	–	inactive	–	–
O=C(Nc1ccccc1)N(Cc1ccc(Cl)cc1)C1CCCC1	–	21.9 µM (active)	–	–	–	inactive	21.7 µM (active)	–	inactive	–	inactive	inactive	inactive	–	–	inactive	54.5 µM (active)	–	–
COC(=O)c1c(C(F)F)nc(C(F)(F)F)c(C2=NCCS2)c1CC(C)C	inactive	inactive	inactive	inactive	inactive	–	–	inactive	inactive	inactive	inactive	inactive	inactive	inactive	inactive	inactive	inactive	inactive	0.436%
